Assay results as given in PubChem BioAssay AID602342 (Broad Institute, 2012).
Hit rate of the full screen: of about 340,000 compounds, about 1,000 (0.29%) were called active.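 Rule for the calls: active = mean replicate activation score at least 90 and every replicate individually at or above 90; inconclusive = only one of the two criteria met; inactive = neither criterion met.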 Only a selection was taken, and actives are over-represented in it overall.

Test: compounds raising miR-122 luciferase sensor output – cell-based, single point, plate reader, miR-122 inhibitor project, primary screen (AID 602342);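 note: higher luciferase means less miR-122 activity so hits act as miR-122 inhibitors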
Conditions: Huh7 miR-122 Renilla luciferase sensor, 48 h, hits give high values, neutral wells = 0, positive control = 100; at 16.7 µM unless noted

Activation (reporter increase), active:
COc1cc(NS(=O)(=O)c2ccc3ccccc3c2)c2ncccc2c1 152% [at 12.5 µM]
Cc1ccc(S(=O)(=O)Nc2ccc3ncccc3c2)cc1 146% [at 12.5 µM]
Cc1ccc(S(=O)(=O)NC2CCCCCC2)cc1 106% [at 12.5 µM]
O=C(c1ccccc1F)N1C[C@H]2[C@@H](c3ccccc31)[C@@H](CO)N2C(=O)c1ccc(F)cc1 471%
O=C(CCc1ccc(S(=O)(=O)NC2CCCCC2)cc1)NCc1ccccc1 101% [at 12.5 µM]
COc1ccc(OC)c(S(=O)(=O)Nc2cccc(-c3ccc4nncn4n3)c2)c1 333% [at 12.5 µM]
COc1ccc(C)cc1S(=O)(=O)Nc1cc2c3c(c1)CCC(=O)N3CCC2 150% [at 12.5 µM]
CC(C)c1cc(C(=O)O)n[nH]1 143% [at 12.5 µM]
Cc1ccc(C(=O)Nc2ccccc2-c2ccccc2)cc1S(=O)(=O)Nc1ccccc1 94% [at 12.5 µM]
COc1ccc(C(=O)Nc2ccccc2C(=O)N/N=C/c2ccccc2OC)cc1 115% [at 12.5 µM]
O=C(/C=C(O)/C=C/c1ccc(O)cc1)/C=C/c1ccc(O)cc1 140% [at 12.5 µM]
Cn1cnc([N+](=O)[O-])c1Sc1ccccc1 217% [at 12.5 µM]
O=C1c2ccccc2C2=Nc3ccccc3SC(c3ccccc3F)C12 (stereo unspecified) 162% [at 12.5 µM]
CSc1ccc(S(=O)(=O)NC2CCCCC2)cc1 102% [at 12.5 µM]
COc1ccc(OCCCC(=O)NCCc2ccccc2)cc1 223% [at 12.5 µM]
CCc1ccc(-c2cc(C)no2)cc1S(=O)(=O)NCCc1ccc(S(N)(=O)=O)cc1 124% [at 12.5 µM]

Activation (reporter increase), inactive:
CO[C@H]1CN(C)C(=O)c2cc(NS(=O)(=O)c3ccccc3)ccc2OC[C@H](C)N(C)C[C@@H]1C 0.654%
CC(C)NC(=O)Nc1ccc2c(c1)C(=O)N([C@H](C)CO)C[C@H](C)[C@@H](CN(C)S(=O)(=O)c1ccc(F)cc1)OCCCC[C@H](C)O2 -3.83%
CCOc1ncccc1C(=O)NNC(=O)c1cccc(S(=O)(=O)Nc2ccccc2OC)c1 -0.667% [at 12.5 µM]
CCOc1ccccc1CNS(=O)(=O)c1cc(-c2cc(C)no2)ccc1C 54.4% [at 12.5 µM]
C[C@@H]1CCCCO[C@H](CN(C)C(=O)NC2CCCCC2)[C@@H](C)CN([C@H](C)CO)C(=O)c2cc(NC(=O)CCC(F)(F)F)ccc2O1 4.05%
O=C(C1CCC1)N1CCCCN2[C@H](C1)[C@@H](c1ccc(C#CC3CCCC3)cc1)[C@@H]2CO -25.6%
CN1C(=O)c2cc(NC(=O)c3ccc(F)c(F)c3)ccc2OC[C@H]2O[C@@H](CC(=O)N3CCCCC3)CC[C@H]21 -8.45%
COc1ccc(NS(=O)(=O)c2ccc(F)cc2F)cn1 -2.63% [at 12.5 µM]
COc1ccc(S(=O)(=O)Nc2cccc3c2O[C@H](CN(C)Cc2ccc4c(c2)OCO4)[C@H](C)CN([C@@H](C)CO)C3=O)cc1 2.28%
CCCC#Cc1cnc2c(c1)C(=O)N([C@H](C)CO)C[C@H](C)[C@H](CN(C)S(=O)(=O)c1cn(C)cn1)O2 -3.62%
CC(=O)Nc1ccc2nc(NC(=O)CS(=O)(=O)c3ccc(F)cc3)sc2c1 5.07% [at 12.5 µM]
CC(C)c1cc(C(=O)O)on1 8.11% [at 12.5 µM]
C[C@H](CO)N1C[C@H](C)[C@H](CN(C)C(=O)Nc2cccc3ccccc23)OCCCC[C@H](C)Oc2ccc(NC(=O)Nc3ccc4c(c3)OCO4)cc2C1=O 6.96%
C[C@H]1CN([C@@H](C)CO)C(=O)c2cc(N(C)C)ccc2O[C@@H]1CN(C)S(=O)(=O)c1ccc(Cl)cc1 47.5%
CO[C@H]1CN(C)C(=O)c2ccc(NS(=O)(=O)c3ccccc3C)cc2OC[C@H](C)NC[C@H]1C 6.89%
C[C@@H]1CN([C@H](C)CO)C(=O)c2cc(NC(=O)NC3CCCCC3)ccc2O[C@@H](C)CCCCO[C@H]1CN(C)S(C)(=O)=O -11.1%
C[C@@H]1CN([C@@H](C)CO)C(=O)Cc2cc(NC(=O)Nc3ccc(F)cc3)ccc2O[C@@H]1CN(C)C -1.94%
COc1ccc(NC(=O)N(C)C[C@H]2OCCCC[C@@H](C)Oc3ccc(NC(=O)NC4CCCCC4)cc3C(=O)N([C@@H](C)CO)C[C@H]2C)cc1 -3.11%
O=C(c1cccnc1)N1C[C@H]2[C@@H](c3ccccc31)[C@@H](CO)N2C(=O)Nc1ccccc1F -2.82%
O=C(NN=Cc1ccccc1)c1ccccc1 -2.03% [at 12.5 µM]
O=C(O)c1ccc(F)c(S(=O)(=O)Nc2ccccc2)c1 3.15% [at 12.5 µM]
CCC(=O)N1[C@H](CO)[C@@H]2c3ccccc3N(S(=O)(=O)c3ccccc3C)C[C@@H]21 0%
O=C(C[C@@H]1CC[C@H]2[C@@H](COC[C@@H](O)CN2C(=O)c2ccc3c(c2)OCO3)O1)NC1Cc2ccccc2C1 5.8%
O=C(N[C@@H]1CC[C@H](CCn2cc(C3CC3)nn2)O[C@H]1CO)c1cccnc1 -7.57%
Cc1sc2ncnc(SCC(=O)Nc3ccc(CN4CCCC4)cc3)c2c1C 2.95% [at 12.5 µM]
COc1ccc(CNS(=O)(=O)c2cc3c4c(c2)CCN4C(=O)CC3)cc1 2.78% [at 12.5 µM]
COc1ccc(S(=O)(=O)N(C)C[C@H]2OCCCC[C@@H](C)Oc3ccc(NC(=O)CCC(F)(F)F)cc3C(=O)N([C@@H](C)CO)C[C@H]2C)cc1 16.9%
CC(C)NC(=O)N(C)C[C@H]1Oc2ncc(C#CC3CCCCC3)cc2C(=O)N([C@H](C)CO)C[C@@H]1C -2.95%
COc1ccccc1C#Cc1cnc2c(c1)C(=O)N([C@@H](C)CO)C[C@H](C)[C@@H](CN(C)C(=O)CC1CC1)O2 -1.03%
O=[N+]([O-])c1ccccc1/C=C/CN1CCCC(CO)C1 (stereo unspecified) 4.13% [at 12.5 µM]
COc1ccc(S(=O)(=O)Nc2ccc3c(c2)OCO3)cc1Cl 37.2% [at 12.5 µM]
C[C@@H]1CN([C@H](C)CO)C(=O)c2cc(C#CCN(C)C)cnc2O[C@H]1CN(C)C(=O)NC1CCCC1 26%
Cc1noc(C)c1NC(=O)N(C)C[C@H]1OCc2cn(nn2)CCCC(=O)N([C@@H](C)CO)C[C@H]1C 0.754%
CCCN1C[C@H](C)[C@@H](OC)CN(C)C(=O)c2ccc(NC(=O)CC)cc2OC[C@@H]1C 4.54%
Cc1sc2ncnc(SCC(=O)NC3CCS(=O)(=O)C3)c2c1C (stereo unspecified) -0.478% [at 12.5 µM]
O=C(Oc1ccc(F)cc1)N1CCOCC1 -3.21% [at 12.5 µM]
COCC(=O)Nc1ccc2c(c1)[C@@H]1C[C@H](CC(=O)NCc3cc(F)ccc3F)O[C@@H](CO)[C@@H]1O2 12.6%
CC(=O)NS(=O)(=O)c1ccc(NC(=S)NC(=O)C(C)(C)C)cc1 -3.58% [at 12.5 µM]
CSc1nc2ccc(NC(=O)c3c(F)cccc3F)cc2s1 -16% [at 12.5 µM]
O=C(C1CCC1)N1C[C@H]2[C@@H](c3ccccc31)[C@@H](CO)N2C(=O)c1ccccc1F -20%
COc1ccc(OC)c(S(=O)(=O)Nc2c(C)nn(C)c2C)c1 21.9% [at 12.5 µM]
CC1=C(C)CC(C(=O)NNC(=O)c2csc3c2CCC(C(C)(C)C)C3)C(C(=O)O)C1 (stereo unspecified) -0.996% [at 12.5 µM]
Cn1cnc([N+](=O)[O-])c1Sc1n[nH]c(N)n1 -3.18% [at 12.5 µM]
COc1ccc(CCNC(=O)c2ccccc2OCc2ccccc2)cc1 -1.62% [at 12.5 µM]
C[C@@H]1CN([C@@H](C)CO)C(=O)c2cc(-c3cncnc3)cnc2O[C@H]1CN(C)C(=O)c1cccc(F)c1 -0.099%
C[C@H](CO)N1C[C@H](C)[C@H](CN(C)Cc2ccc(C(=O)O)cc2)Oc2c(NC(=O)C3CCOCC3)cccc2C1=O -5.1%
Cc1noc(C)c1S(=O)(=O)NCCc1ccc(S(N)(=O)=O)cc1 -7.32% [at 12.5 µM]
Cc1cc(C(=O)CCC(=O)NNC(=O)c2ccccc2O)c(C)s1 -0.772% [at 12.5 µM]
OC[C@@H]1[C@H](c2ccc(C#CC3CC3)cc2)[C@@H]2CN(CCC(F)(F)F)CCCCN12 12.9%
Cc1noc(C)c1NC(=O)N(C)C[C@H]1OCCCC[C@H](C)Oc2ccc(NC(=O)Nc3ccccc3)cc2C(=O)N([C@H](C)CO)C[C@@H]1C -0.276%
CN(C)C(=O)[C@@H]1[C@@H](CO)[C@@H]2Cn3c(cccc3=O)[C@H]1N2CC1CCCCC1 -3.4%
Cc1ccc(S(=O)(=O)Nc2ccc3c(c2)C(=O)N([C@H](C)CO)C[C@H](C)[C@H](CN(C)S(=O)(=O)c2ccc(F)cc2)O3)cc1 -7.86%
COc1ccc(OC)c(/C=N/NC(=O)c2ccc[n+](CC(=O)c3ccccc3)c2)c1 -4.06% [at 12.5 µM]
CCOc1ccc(C)cc1S(=O)(=O)NC1CCCCCC1 67.9% [at 12.5 µM]
Cc1ccc(NS(=O)(=O)c2ccc(C(C)(C)C)cc2)cn1 23.7% [at 12.5 µM]
COCCn1c(SCC(=O)Nc2ccc3c(c2)CCC3)nc2ccccc2c1=O 1.43% [at 12.5 µM]
Cc1cc(-c2ccc(C)c(S(=O)(=O)Nc3ccc(S(N)(=O)=O)cc3)c2)on1 5.41% [at 12.5 µM]
CS(=O)(=O)N(CC(=O)Nc1ccc(F)cc1)C1CCCCC1 0.106% [at 12.5 µM]
COc1ccc(N2CC(NS(=O)(=O)c3ccc4ccccc4c3)CC2=O)cc1 (stereo unspecified) -5.35% [at 12.5 µM]
O=C(NNC(=O)c1cc(S(=O)(=O)N2CCCCC2)ccc1Cl)c1ccccc1O -7.51% [at 12.5 µM]
